Measured values published in ChEMBL document CHEMBL3988442, “University of Dundee, Small-Polar-MMV Screening Library” (2021).
The campaign covered roughly 85,000 compounds. About 440 (0.52%) showed an effect of 50% or more. For the sample, strong results were picked, then their nearest neighbours and some compounds at random.

Experiment: In vitro enzyme assay to detect hydrolysis of chlorophenol red-beta-D-[…] directly proportional to the number of Toxoplasma stably expressing beta-galactosidase
Assay type: functional, organism-based, Toxoplasma gondii
Set-up: scale not given: in the data most compounds retested in dose-response had high values

Compound	Percent Effect (50 µM) [%]	Percent Effect (10 µM) [%]
CC(C)(C(=O)OCC(N)=O)c1ccccc1	2.133	–
COc1ccc(CN(C)C(=O)CCNC(C)=O)cc1F	-5.409	–
CCc1ccc(-c2cc(C(F)(F)F)nc(N3CCC(N)CC3)n2)cc1	–	99.66
CC(=O)c1csc(C(=O)N2CCCC2C(C)(C)O)c1 (configuration not stated)	-8.417	–
CCCN1CCC(C(N)=O)CC1	-22.14	–
O=C(c1cnccn1)N1CCc2ncc(CN3CCOCC3)n2CC1	–	-7.352
CC1(C)CN(c2ccnc3ccccc23)CC[S+]1[O-] (configuration not stated)	6.751	–
Cc1ccc(C(=O)NC2CCN(C(C)C)CC2)o1	-16.97	–
CCn1c(NCc2cccnc2)nc2c(C)nn(C)c2c1=O	–	57.44
N#CC[C@@H](N)c1ccccc1	-6.546	–
CC(C)(C)c1ccc(-n2ncc3c2CCCC3N)cc1 (configuration not stated)	–	50.93
CCC(=O)N1CCCN(C(=O)C(N)C(C)(C)C)CC1 (configuration not stated)	9.824	–
CCOc1ncccc1C(=O)N1CCCN(CC)CC1	8.353	–
CC(C)C(N)C1(CO)CCC1 (configuration not stated)	-14.82	–
CCc1ccccc1OCC(=O)N1CCOCC1c1ncon1 (configuration not stated)	–	7.498
O=C(c1ccc(Br)cn1)N1CCC(n2ccnn2)CC1	0.6699	–
COc1ccc(N2Cc3nc(N)ncc3C2=O)cc1Cl	–	-32.44
Cc1cc(S(C)(=O)=O)c(C)c(S(=O)(=O)NC2CCCC2)c1	–	-4.298
C[C@@H]1CN(C2CCN(c3ccccc3F)CC2)C[C@]1(C)O	–	12.36
NC1CCC(N2C(=O)CCC2=O)CC1 (configuration not stated)	15.63	–
CN(C)C(=O)CNC(CC(F)(F)F)c1ccc(Cl)cc1 (configuration not stated)	–	0.885
CC(=O)Nc1ncc(S(=O)(=O)Nc2ccc(F)cc2)s1	–	2.51
CC(C)c1nccc(C2(c3ccccc3Cl)CCNCC2)n1	–	24.49
CNS(=O)(=O)c1ncccc1N	-16.66	–
O=c1cc(Cn2ccnc2)nc2n1CCCN(Cc1ccco1)C2	–	-0.8368

Compound	Percent Effect (50 µM) [%]	Percent Effect (10 µM) [%]
CN(Cc1cccc(C#N)c1)Cc1ccnc(N)c1	100.1	–
O=C([C@@H]1CCCN1)N1CCCC1c1cccnc1 (some centres not stated)	-9.249	–
Cc1occc1-c1nc(-c2cccc(CN3CCOCC3)c2)no1	–	55.09
O=C(NCc1ccc2c(c1)OCO2)n1ccnc1	96.82	–
CNCC(=O)Nc1cc(Cl)ccc1OC	-3.261	–
CC(=O)C1CN(C(=O)OC(C)(C)C)CCO1 (configuration not stated)	-6.486	–
O=C(c1ccc(O)nc1)N1CCCCCCC1	-10.69	–
Cc1nn(C)c2nc(-c3ccccn3)nc(NCCCOC(C)C)c12	–	-3.21
Cc1cc(C(=O)N(C)Cc2ccncc2C)[nH]n1	-2.921	–
CCNC(=O)NCc1nn(CCN2CCCC2)c(=O)c2ccccc12	–	21.21
CCn1c(NCc2ccccc2)nc2c(C)nn(C)c2c1=O	–	72.53
Cc1cncc(C(=O)N2CCCC2C(C)(C)O)c1 (configuration not stated)	98.37	–
Cc1[nH]/c(=N\C(=O)c2csc(NCC(C)C)n2)sc1C	–	92.95
O=C1CCOc2cc(O)c(F)cc21	-11.53	–
CC(C)c1ccn(C)n1	1.261	–
CN1Cc2ccccc2CC1=O	-6.86	–
Cc1cc(=O)n(CC(=O)Nc2ccc(Cl)cc2)nc1C	–	3.812
CCc1nc(CN2CCCC2C(=O)N(C)C)cs1 (configuration not stated)	6.641	–
COc1c(C)cnc(CNC(=O)NC2CC2)c1C	8.679	–
Cc1noc(C(C)Nc2ccc3c(c2)CCC(=O)N3)n1 (configuration not stated)	-14.26	–
c1csc(N2CCN(c3ncnc4sccc34)CC2)n1	–	15.87
COC(C)(C)C(=O)CSc1cc(C#N)ccn1	9.152	–
CC1COc2ccccc2N1CC(N)=O (configuration not stated)	-5.521	–
O=C(NCc1ccc2c(c1)OCO2)N1CCCCC1	-4.35	–
Nc1n[nH]c(SCc2ccc3c(c2)OCCO3)n1	48.58	–

Compound	Percent Effect (50 µM) [%]	Percent Effect (10 µM) [%]
Cc1nn(C)c2c(=O)n(Cc3ccccc3)nnc12	–	61.89
Cc1nc2c(c(NCc3cnc4c(c3)CCC4)n1)CNC2	–	-1.27
CCN(CC)C(=O)C(C)NC(=O)c1cc(C#N)c[nH]1 (configuration not stated)	-1.389	–
CCc1nnc(Nc2cc(C)nc(C3CCN(c4cnccn4)C3)n2)s1 (configuration not stated)	–	9.302
NCC(O)c1ccc(-c2ccccc2)cc1 (configuration not stated)	100.3	–
COC(=O)c1cn(CC(=O)Nc2cccc(F)c2)nn1	-28.09	–
N#Cc1ccc(N2CCOC2=O)nc1	0.2325	–
CC(C)(C)CCOc1cnccc1CN	14.78	–
O=C(CC1CCCC1)NCCc1noc(CO)n1	66.39	–
CC(C)NC(=O)Nc1nc2c(s1)CN(C(=O)NCc1cccs1)CC2	–	56.34
NC1CCN(C(=O)C2(c3cccc(F)c3)CC2)CC1	89.65	–
CCC(C)CS(=O)(=O)Nc1ccc(F)c(C(N)=O)c1 (configuration not stated)	12.83	–
O=S(=O)(CCN1CCCC1)c1ccc(Cl)cc1	0.9615	–
Cc1nc(-c2ccc(F)cc2)cc(C2CCNCC2)n1	–	1.268
CCOC(=O)c1sc(O)nc1C	-0.2183	–
O=C(NCc1csc(N2CCCC2)n1)C1CNCCO1 (configuration not stated)	26.16	–
Cc1ccc(C)c(NC(=O)CN2CCC(O)CC2)c1	-4.783	–
CN1N=C(C(=O)NC2CCCc3occc32)CCC1=O (configuration not stated)	1.103	–
OC1(Cc2ccccc2F)CCNC1 (configuration not stated)	78.69	–
CCC(=O)NC1CCCc2nc(N(C)C)ncc21 (configuration not stated)	69.08	–
COc1c(C(=O)N2CCNC(=O)C2)cnc2c1c(C)nn2C	–	0.4571
CN(Cc1ccccn1)Cc1csnn1	13.21	–
CC(NC(=O)C1CCNCC1)c1cccc(F)c1 (configuration not stated)	17.33	–
Cc1cc(C)cc(NC(=O)CN2CCC(O)CC2)c1	5.146	–
N[C@@H]1CCC[C@@H](Oc2ccc(F)cc2Oc2cccc(F)c2)[C@@H]1O	–	2.748

Compound	Percent Effect (50 µM) [%]	Percent Effect (10 µM) [%]
Cc1cc(=O)n2c3c(cc(S(=O)(=O)NC4CC4)cc13)CCC2	–	88.28
COCCCNC(=O)CN(C)c1ccccc1F	2.537	–
CCC(C)NC(=O)c1cnn(-c2ccccc2)c1 (configuration not stated)	-7.328	–
CCn1nc(C)c2nc(C)nc(NCCc3ccccc3)c21	–	19.6
CCNc1ncc2c(n1)CN(c1ccc(Cl)cc1)C2=O	–	65.79
CCN1CCCC1CNC(=O)c1cccc(OC)c1 (configuration not stated)	4.98	–
CCOC(=O)NC1CCC(NC(=O)C2CCC2)CC1 (configuration not stated)	0.5853	–
COc1cccc(COCC(=O)N2CCCC(n3cncn3)C2)c1 (configuration not stated)	–	5.194
COCC(=O)Nc1ccnn1-c1ccc(Cl)cc1	–	75.67
O=C(NCc1ccnc(NC2CC2)c1)C1CCCCC1	17	–
CCCc1nc(N2CCC(C)CC2)c2c(n1)c(C)nn2CC	–	25.59
O=C(NCC1CCOC1)c1ccoc1C(F)(F)F (configuration not stated)	-4.875	–
CC1Sc2ccc(C(=O)N(C)C)cc2NC1=O (configuration not stated)	-6.489	–
Cc1nc2ccccc2nc1NCc1cccc(OCC2CCCO2)c1 (configuration not stated)	–	17.15
N#Cc1ccc(S(=O)(=O)N2CCCO2)c(Cl)c1	6.897	–
Cc1cc(C)cc(-n2ncc3c2CCCC3N)c1 (configuration not stated)	–	16.38
OCCN1CCN(c2ccc3nnnn3n2)CC1	0.916	–
Cn1cc(CN2C[C@@H]3COC[C@H](C(=O)Nc4cccnc4)[C@@H]3C2)cn1.O=C(O)C(F)(F)F.O=C(O)C(F)(F)F	–	79.48
CC(=O)NCCCc1nc2ccccc2n1C	-0.2926	–
Cc1cc(=O)[nH]c(-n2nc(C3CC3)cc2N)n1	–	28.72
Cc1cccc(-n2nnnc2C(C)(C)N2CCCC2)c1	-9.882	–
CC(=O)Nc1ncc(S(=O)(=O)N2CCC(C)CC2)s1	–	-14.89
CCCS(=O)(=O)N1CCC(NC(=O)c2cc3ccccc3s2)CC1	–	4.884
N#Cc1ccnc(SCC(=O)Nc2ccncc2)c1	98.13	–
NCCCNS(=O)(=O)c1ccc(Cl)cc1	-0.1272	–

Compound	Percent Effect (50 µM) [%]	Percent Effect (10 µM) [%]
COCCNc1nnc(-c2ccc(C)nc2)s1	–	91.21
COCc1ccccc1C(=O)N1CCCC(c2cc(C)[nH]n2)C1 (configuration not stated)	–	-0.6285
CC1CCCN(C(=O)c2cc(O)nc3ccccc23)C1 (configuration not stated)	6.15	–
Cc1ccc(CNCCN2CCOCC2)s1	-0.4782	–
Cc1ccc2c(c1)C(=O)NCC2	-9.759	–
Cc1ccoc1C(=O)NC1CCN(Cc2ccccc2C#N)CC1	–	-1.883
COCc1nnc(-c2ccc3c(c2)OCO3)o1	23.78	–
NC1CCN(C(=O)C2CCCC2)C1 (configuration not stated)	2.86	–
O=C(NCCc1nnc[nH]1)C1SCCc2ccccc21 (configuration not stated)	-20.61	–
COc1ccc(CS(=O)(=O)CC(=O)NCC2CC2)cc1F	–	4.977
CCN(CC)c1nc(Nc2cccc(C(C)O)c2)nc2ccccc12 (configuration not stated)	–	95.47
Fc1ccc(CN2CCCC2Cn2cncn2)c2ncccc12 (configuration not stated)	–	-4.806
CCN(CC)CCNC(=O)c1cnc(C(C)(C)C)s1	–	0.3139
NS(=O)(=O)CCNC(=O)c1ccc(-c2cccs2)s1	1.485	–
Cn1nccc1CCC(=O)NCCN1CCCC1	10.39	–
CC(CNC(=O)Nc1cn[nH]c1)N(C)C (configuration not stated)	-3.915	–
NC(=O)C(NC(=O)C1CC=CC1)c1ccc(F)cc1 (configuration not stated)	-2.351	–
CSCCC(=O)NC(C1CCNCC1)[C@H]1C[C@H](O)C1 (some centres not stated)	2.303	–
N#Cc1cccc(CN)c1F	2.806	–
Cc1noc(CN(C)Cc2cncn2C(C)C)n1	-12.13	–
Cc1c(C(=O)NC(C)C)nnn1Cc1ccccc1	17.24	–
Cc1ccc(CNC(=O)c2cc(C)n(C)n2)o1	–	75.49
